From PubChem BioAssay (Tox21)
Active and inactive are the calls of the source. Unless noted, calls come from the whole dose curve; as a rule, active = well fitted curve in the direction sought with a large enough effect in the repeat runs; inconclusive = weak or mixed curves; inactive = no such curve, though single readings can be large; an effect the other way counts as inactive or inconclusive.

What was measured:
[1] = qHTS assay to identify small molecule antagonists of the thyroid receptor (TR) signaling pathway (AID 743065); note: nearly all actives have a fitted effect of over 55% in size
Method in brief: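 GH3.TRE-Luc rat pituitary cells carrying two TR response elements driving luciferase were plated for 4 h, given compound plus 1 nM T3 (final), and incubated 23.5 h at 37 C. ONE-Glo luminescence measured reporter inhibition; CellTiter-Fluor fluorescence tracked cytotoxicity.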

[2] = tested on: thyroid hormone receptor (rat, GH3 cells); test: qHTS assay to identify small molecule agonists of the thyroid receptor (TR) signaling pathway (AID 743066; calls by dose curve)
[3] = qHTS assay to identify small molecule antagonists of the estrogen receptor alpha (ER-alpha) signaling pathway - cell viability counter screen (AID 743074; calls by dose curve;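 note: HEK293 cells carrying ER-alpha-UAS-bla reporter stimulated with 17beta-estradiol; nearly all actives have a fitted effect of over 45% in size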)
[4] = qHTS assay to identify aromatase inhibitors - cell viability counter screen (AID 743084);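 note: cells stimulated with testosterone during compound exposure; nearly all actives have a fitted effect of over 55% in size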
[5] = qHTS assay to identify small molecule antagonists of the estrogen receptor alpha (ER-alpha) signaling pathway using the BG1 cell line - cell viability counter screen (AID 743081);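 note: compound given together with 17beta-estradiol as the ER stimulus; nearly all actives have a fitted effect of over 45% in size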
Aromatase (Homo sapiens) = Aromatase (Homo sapiens) (UniProt P11511); test: qHTS assay to identify aromatase inhibitors (AID 743083); note: nearly all actives have a fitted effect of over 55% in size
[6] = molecular target: Estrogen receptor (Homo sapiens) (UniProt P03372); test: qHTS assay to identify small molecule antagonists of the estrogen receptor alpha (ER-alpha) signaling pathway (AID 743069; active = well fitted curve in the direction sought with a large enough effect in the signal ratio in the repeat runs, not every such curve was filed as active; inconclusive = weak or mixed curves, or effect the other way; inactive = no such curve, though single readings can be large or run the other way; the % refers to the signal ratio)
Method in brief: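 Estradiol-stimulated ER-alpha-UAS-bla HEK293 cells, 18 hr compound exposure at 37C. LiveBLAzer B/G substrate, 2 hr RT, fluorescence read.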

[7] = molecular target: Estrogen receptor (Homo sapiens) (UniProt P03372); test: qHTS assay to identify small molecule agonists of the estrogen receptor alpha (ER-alpha) signaling pathway (AID 743075; calls by dose curve;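 note: HEK293 GripTite cells with ER-alpha and UAS-driven beta-lactamase reporter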)
[8] = molecular target: Estrogen receptor (Homo sapiens) (UniProt P03372); test: qHTS assay to identify small molecule agonists of the estrogen receptor alpha (ER-alpha) signaling pathway using the BG1 cell line (AID 743079); settings: BG1Luc4E2 cells, ERE-luciferase agonist, 22 h; activation: at 70.3 µM (top of the series); note: nearly all actives have a fitted effect of over 20% in size
[9] = qHTS assay to identify small molecule antagonists of the estrogen receptor alpha (ER-alpha) signaling pathway using the BG1 cell line (AID 743080; calls by dose curve;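 note: BG1 cells stimulated with 17beta-estradiol alongside compound; nearly all actives have a fitted effect of over 25% in size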)
Method in brief: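 BG1Luc4E2, endogenous ER-alpha, 4xERE-luc; 5 d charcoal-stripped FBS, phenol red free; 24 h plating; cpd + 17beta-estradiol 21.5 h, 37 C/5% CO2; CellTiter-Fluor viability 30 min, then ONE-Glo luciferase 30 min RT.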
% is set by controls: 0 for no effect and ±100 for the full control effect; potency is the fitted concentration of half-maximal effect.

Sequence of Aromatase (Homo sapiens) (P11511 whole entry, looked up): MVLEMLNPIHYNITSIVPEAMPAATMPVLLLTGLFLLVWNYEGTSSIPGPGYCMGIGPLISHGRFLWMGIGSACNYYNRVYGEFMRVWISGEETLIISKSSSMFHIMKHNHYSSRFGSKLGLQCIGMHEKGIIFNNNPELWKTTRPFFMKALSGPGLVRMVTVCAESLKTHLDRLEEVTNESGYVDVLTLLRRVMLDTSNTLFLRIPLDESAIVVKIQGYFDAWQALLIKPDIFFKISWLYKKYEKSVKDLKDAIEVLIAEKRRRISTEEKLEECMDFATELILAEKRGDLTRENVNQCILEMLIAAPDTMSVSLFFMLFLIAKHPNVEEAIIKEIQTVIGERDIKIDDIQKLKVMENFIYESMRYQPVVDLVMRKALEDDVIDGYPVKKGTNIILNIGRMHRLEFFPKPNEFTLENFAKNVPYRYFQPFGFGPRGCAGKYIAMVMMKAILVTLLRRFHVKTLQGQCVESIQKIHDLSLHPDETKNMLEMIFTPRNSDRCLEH
Sequence of Estrogen receptor (Homo sapiens) (P03372 whole entry, looked up): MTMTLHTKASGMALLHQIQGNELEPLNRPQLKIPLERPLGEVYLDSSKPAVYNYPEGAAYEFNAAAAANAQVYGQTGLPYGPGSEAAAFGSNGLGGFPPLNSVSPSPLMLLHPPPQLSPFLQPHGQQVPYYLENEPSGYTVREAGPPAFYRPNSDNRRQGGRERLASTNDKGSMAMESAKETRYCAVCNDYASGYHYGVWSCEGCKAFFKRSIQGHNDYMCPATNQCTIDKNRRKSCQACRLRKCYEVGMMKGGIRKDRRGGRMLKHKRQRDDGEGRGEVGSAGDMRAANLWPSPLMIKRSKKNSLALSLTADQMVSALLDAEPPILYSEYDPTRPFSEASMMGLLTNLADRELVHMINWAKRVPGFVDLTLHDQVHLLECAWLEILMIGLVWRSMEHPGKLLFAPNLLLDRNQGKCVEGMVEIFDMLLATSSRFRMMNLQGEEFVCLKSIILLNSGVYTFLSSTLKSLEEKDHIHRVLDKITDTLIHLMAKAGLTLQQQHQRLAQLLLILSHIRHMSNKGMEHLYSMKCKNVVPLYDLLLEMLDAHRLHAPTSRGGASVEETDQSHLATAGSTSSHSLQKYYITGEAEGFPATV

CSC1=N[C@@](C)(c2ccccc2)C(=O)N1Nc1ccccc1
active: Potency [1] 6.86 µM
inactive: Potency [2] | Potency [3] | Potency [4]

O=C(N[C@H]1N=C(c2ccccc2F)c2cccc3c2N(CC3)C1=O)c1cc2ccccc2[nH]1
inactive: Potency [2] | Potency [5] | Potency (Aromatase (Homo sapiens)) | Potency [4]
active: Potency [1] 5.96 µM

CCCCCCC[CH2][Sn]([Cl])([Cl])[CH2]CCCCCCC
active: Potency [1] 54.4 µM | Potency [3] 24.5 µM
inactive: Potency [2] | Potency [5] | Potency [4]

O=C(NC(=O)c1c(F)cccc1F)Nc1ccc(Oc2ccc(C(F)(F)F)cc2Cl)cc1F
active: Potency [1] 38.6 µM
inactive: Potency [2] | Potency [3] | Potency [5] | Potency [4]

COC(=O)c1cc(Oc2ccc(Cl)cc2Cl)ccc1[N+](=O)[O-]
inactive: Potency [2] | Potency [3] | Potency [5] | Potency [4]
active: Potency [1] 61.1 µM

CN1CCc2cc3c(cc2C1O)OCO3 (centres undefined)
inactive: Potency [1] | Potency [2] | Potency [3] | Potency (Aromatase (Homo sapiens))

CO/N=C(\C(=O)OC)c1ccccc1CO/N=C(\C)c1cccc(C(F)(F)F)c1
inactive: Potency [2]
active: Potency [1] 0.969 µM | Potency (Aromatase (Homo sapiens)) 61.1 µM

CCCCC(CC)COC(=O)OOC(C)(C)C (centres undefined)
inactive: Potency [1] | Potency [2] | Potency [3] | Potency [5] | Potency (Aromatase (Homo sapiens)) | Potency [4]

ClC1=C(Cl)[C@]2(Cl)[C@H]3[C@H]([C@@H]4C=C[C@H]3C4)[C@@]1(Cl)C2(Cl)Cl
inactive: Potency [6] | Potency [3] | Potency [7] | Potency [8] | Potency [9] | Potency [5] | Potency (Aromatase (Homo sapiens)) | Potency [4]
active: Potency [1] 54.5 µM

CCCCON=O
inactive: Potency [1] | Potency [2] | Potency [3] | Potency [5] | Potency (Aromatase (Homo sapiens)) | Potency [4]

Oc1cc(Cl)c(Cl)c(Cl)c1Cl
inactive: Potency [2] | Potency [7] | Potency [5]
active: Potency [1] 15 µM

CCOC(=O)CCN(SN(C)C(=O)Oc1cccc2c1OC(C)(C)C2)C(C)C
inactive: Potency [1] | Potency [3] | Potency [7] | Potency [8] | Potency [9] | Potency [5] | Potency (Aromatase (Homo sapiens)) | Potency [4]

CN(C)CCc1c[nH]c2ccccc12
inactive: Potency [1] | Potency [2] | Potency [3] | Potency [5] | Potency [4]

COc1ccc2c(c1OC)C(=O)O[C@@H]2[C@H]1c2cc3c(cc2CCN1C)OCO3
inactive: Potency [1] | Potency [2] | Potency [3] | Potency (Aromatase (Homo sapiens))
active: Potency [4] 2.15 µM

Nc1ccc(N=Nc2ccccc2)cc1
active: Potency [8] 14.1 µM | Potency [5] 43.3 µM | Potency [4] 24.3 µM
inactive: Potency [1] | Potency [2] | Potency [7] | Potency (Aromatase (Homo sapiens))

CC(=O)[O][Pb]([c]1ccccc1)([c]1ccccc1)[c]1ccccc1
active: Potency [1] 0.077 µM | Potency [6] 54.9 µM [cytotoxic] | Potency [3] 6.92 µM | Potency [7] 49 µM [inconclusive] | Potency [5] 10.9 µM | Potency (Aromatase (Homo sapiens)) 0.193 µM | Potency [4] 0.193 µM

c1ccc2c(c1)cc1ccc3cccc4ccc2c1c34
inactive: Potency [1] | Potency [2] | Potency [3] | Potency (Aromatase (Homo sapiens))

CNN
inactive: Potency [1] | Potency [2] | Potency [3] | Potency [5] | Potency (Aromatase (Homo sapiens)) | Potency [4]

CC[C@]1(O)CC[C@H]2[C@@H]3CCC4=CCCC[C@@H]4[C@H]3CC[C@@]21C
active: Potency [1] 8.41 µM | Potency [7] 0.0005 µM [inconclusive] | activation [8] 5.41%
inactive: Potency [3] | Potency [9] | Potency [5]

Oc1ccc2[nH]cc(CCCCN3CC=C(c4ccccc4)CC3)c2c1
active: Potency [1] 11.9 µM
inactive: Potency [2] | Potency [3] | Potency (Aromatase (Homo sapiens)) | Potency [4]

CCOP(=O)(OCC)Oc1nc(Cl)c(Cl)cc1Cl
inactive: Potency [2] | Potency [5]
active: Potency [1] 24.2 µM | Potency [7] 12.2 µM [inconclusive] | Potency [9] 48.3 µM | Potency (Aromatase (Homo sapiens)) 27.1 µM

BrCCCBr
inactive: Potency [1] | Potency [2] | Potency [3] | Potency [5] | Potency (Aromatase (Homo sapiens)) | Potency [4]

O=C(Nc1ccc(F)cc1F)c1cccnc1Oc1cccc(C(F)(F)F)c1
inactive: Potency [1] | Potency [2] | Potency [3] | Potency [5] | Potency (Aromatase (Homo sapiens)) | Potency [4]

CCCCn1cc[n+](C)c1.[Cl][Fe-]([Cl])([Cl])[Cl]
inactive: Potency [1] | Potency [2] | Potency [3] | Potency [5] | Potency (Aromatase (Homo sapiens)) | Potency [4]

c1csc(-c2ccc(-c3cccs3)s2)c1
active: Potency [2] 61.1 µM | Potency [8] 27.3 µM
inactive: Potency [1] | Potency [5] | Potency (Aromatase (Homo sapiens)) | Potency [4]

CO/N=C(/C1=NOCCO1)c1ccccc1Oc1ncnc(Oc2ccccc2Cl)c1F
active: Potency [1] 0.863 µM | Potency [6] 54.9 µM [inconclusive] | Potency [9] 8.63 µM | Potency (Aromatase (Homo sapiens)) 54.4 µM | Potency [4] 54.4 µM

N#Cc1c[nH]cc1-c1cccc2c1OC(F)(F)O2
inactive: Potency [3] | Potency [8] | Potency [5] | Potency [4]
active: Potency [1] 12.2 µM | Potency [6] 13.8 µM [inhibitor] | Potency [7] 17.4 µM [inconclusive] | Potency [9] 48.6 µM | Potency (Aromatase (Homo sapiens)) 27.3 µM

[Cl-].[Cl-].[Sn+2]
inactive: Potency [1] | Potency [2] | Potency [3] | Potency (Aromatase (Homo sapiens)) | Potency [4]

COP(=O)(OC)Oc1ccc([N+](=O)[O-])cc1
active: Potency (Aromatase (Homo sapiens)) 34.4 µM
inactive: Potency [1] | Potency [2] | Potency [7] | Potency [8] | Potency [9] | Potency [5] | Potency [4]

CN1CCc2cc(Cl)c(O)cc2[C@H]2c3ccccc3CC[C@@H]21
inactive: Potency [3] | Potency [7] | Potency [8] | Potency (Aromatase (Homo sapiens)) | Potency [4]
active: Potency [1] 13.3 µM

ClC1=C(Cl)[C@]2(Cl)[C@@H]3[C@H]4C[C@H]([C@@H]5O[C@H]45)[C@@H]3[C@@]1(Cl)C2(Cl)Cl
inactive: Potency [2] | Potency [6] | Potency [3] | Potency [7] | Potency [8] | Potency [9] | Potency [5] | Potency (Aromatase (Homo sapiens)) | Potency [4]

COP(=S)(OC)Oc1nc(Cl)c(Cl)cc1Cl
inactive: Potency [2] | Potency [3] | Potency [7] | Potency [8] | Potency [9] | Potency [5] | Potency (Aromatase (Homo sapiens)) | Potency [4]

CCC[CH2][Sn]([CH2]CCC)([CH2]CCC)[O][Sn]([CH2]CCC)([CH2]CCC)[CH2]CCC
inactive: activity, negative = inhibition [1] 7.29% [at 8.44 µM]
active: Potency [3] 0.852 µM | Potency (Aromatase (Homo sapiens)) 2.67 µM | Potency [4] 2.12 µM

CCC[CH2][Sn]([CH2]CCC)([CH2]CCC)[CH2]CCC
active: Potency [1] 19.3 µM | Potency [4] 43.3 µM
inactive: Potency (Aromatase (Homo sapiens))

CCN(CC)CCc1c[nH]c2ccccc12
inactive: Potency [2] | Potency [6] | Potency [3] | Potency [7] | Potency [8] | Potency [9] | Potency [5] | Potency [4]

CC(C)N(C(=O)SC/C(Cl)=C/Cl)C(C)C
inactive: Potency [2] | Potency [6] | Potency [8] | Potency [9] | Potency [5] | Potency [4]

[F][Sn]([c]1ccccc1)([c]1ccccc1)[c]1ccccc1
active: Potency [1] 0.386 µM | Potency [3] 1.1 µM | Potency [7] 2.19 µM [inconclusive] | Potency [9] 1.93 µM | Potency [5] 7.7 µM | Potency [4] 3.06 µM

Oc1ccc([C@H]2CNCc3c2ccc(O)c3O)cc1O
inactive: Potency [2] | Potency [6] | Potency [7] | Potency [8] | Potency [9] | Potency [5] | Potency (Aromatase (Homo sapiens)) | Potency [4]

CCCCC(CC)COC(=O)c1ccccc1C(=O)OCC(CC)CCCC (centres undefined)
inactive: Potency [2] | Potency [6] | Potency [7] | Potency [8] | Potency [9] | Potency [5] | Potency (Aromatase (Homo sapiens)) | Potency [4]

O=c1c2ccccc2c(=O)c2c1cc(Cl)c1[nH]c3c([nH]c12)c(Cl)cc1c(=O)c2ccccc2c(=O)c13
inactive: Potency [2] | Potency [6] | Potency [3] | Potency [7] | Potency [8] | Potency [9] | Potency [5] | Potency (Aromatase (Homo sapiens)) | Potency [4]

Cc1ccccc1OP(=O)(Oc1ccccc1C)Oc1ccccc1C
inactive: Potency [7] | Potency [9] | Potency [5] | Potency [4]
active: Potency [1] 54.7 µM | Potency [8] 3.87 µM

FC(F)C(F)(F)OCC(Cn1cncn1)c1ccc(Cl)cc1Cl (centres undefined)
active: Potency [1] 60.8 µM | Potency (Aromatase (Homo sapiens)) 7.65 µM
inactive: Potency [5]

O=C(O)[C@H](O)[C@@H](O)C(=O)O
inactive: Potency [2] | Potency [6] | Potency [3] | Potency [7] | Potency [8] | Potency [9] | Potency [5] | Potency (Aromatase (Homo sapiens)) | Potency [4]

c1cc[n+]2c(c1)-c1cccc[n+]1CC2
inactive: Potency [2] | Potency [6] | Potency [3] | Potency [7] | Potency (Aromatase (Homo sapiens)) | Potency [4]

C#CCC1=C(C)C(OC(=O)C2C(C=C(C)C)C2(C)C)CC1=O (centres undefined)
inactive: Potency [3] | Potency [5]
active: Potency [1] 60.7 µM

CCN(CC)C(=O)N[C@@H]1C=C2c3cccc4[nH]cc(c34)C[C@@H]2N(C)C1
inactive: Potency [2] | Potency [6] | Potency [3] | Potency [7] | Potency [8] | Potency [5] | Potency [4]

CC(O)C(=O)[O][Hg][c]1ccccc1 (centres undefined)
active: Potency [1] 0.344 µM | Potency [3] 5.49 µM | Potency [7] 0.692 µM [fluorescent] | Potency [5] 3.06 µM | Potency (Aromatase (Homo sapiens)) 0.969 µM | Potency [4] 1.09 µM

S=C=NCCc1ccccc1
inactive: Potency [2] | Potency [6] | Potency [3] | Potency [7] | Potency [5] | Potency (Aromatase (Homo sapiens))
active: Potency [8] 54.6 µM

[Cl][Hg][c]1ccccc1
active: Potency [1] 0.0863 µM | Potency [3] 12.3 µM | Potency [7] 4.36 µM [fluorescent] | Potency [5] 30.6 µM | Potency (Aromatase (Homo sapiens)) 1.37 µM | Potency [4] 1.93 µM
